Compound activity as filed in PubChem.
TGFb inhibitor = blocks TGF-b signaling | HepG2 CAGA-GFP TGF-b/SMAD3 reporter, GFP fluorescence, 18 h; TGF-beta stimulated, 500 pg/mL final | Potency, µM (highest dose often 46.1 µM), most hits filed as inhibitors | 1.2% of 410,000 active | AID 588855; note: nearly all actives have a fitted effect of over 65% in size
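TGF-beta reporter screen: HEPG2 CAGA-GFP, 1% FBS, 500 pg/mL TGF-beta final, 18 h; per-cell GFP summed per well; curves fitted and categorized by class.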
HepG2 viability = kills HepG2 cells in TGF-b inhibitor counter-screen; 0.76% of 410,000 active; Potency, µM (doses to about 46.1 µM), hits mostly cytotoxic; HepG2 CAGA-GFP viability, ATP luminescence, 18 h
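CellTiter-Glo luminescence gave cytotoxicity after 18 hours at 37 degrees C. The cells were HepG2 CAGA-GFP in 1% FBS DMEM, stimulated with 500 pg/mL TGF-beta after compound addition. %Activity was normalised to no-cell wells (complete cell-killing) and DMSO (no toxicity), and curves were fitted and classified.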
TDP1 cell noCPT = qHTS for Inhibitors of human tyrosyl-DNA phosphodiesterase 1 (TDP1): qHTS in cells in absence of CPT | DT40 Tdp1-/- hTDP1 cells, no CPT, ATP luminescence, 48 h | Potency, µM (top dose mostly 46.2 µM), hits mostly inhibitors | 15% of 420,000 active; note: nearly all actives have a fitted effect of over 55% in size
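Growth of hTDP1-complemented DT40 Tdp1-knockout cells is measured by ATP luminescence after at least 48 hr compound exposure at 37 °C, with DMSO substituting for the 20 nM CPT used in the parallel screen.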
TDP1 cell CPT = growth inhibition of DT40 Tdp1-/-;hTDP1 cells with camptothecin (screen for TDP1 inhibitors) | 12% of 420,000 active | AID 686979 | Potency, µM (series often up to 46.2 µM), hits mostly inhibitors | chicken DT40 Tdp1-/-;hTDP1 cells + 20 nM CPT, ATP luminescence, 48 h; note: nearly all actives have a fitted effect of over 55% in size
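Chicken DT40 Tdp1-/- cells stably complemented with human TDP1 were seeded at 400 cells/well in medium containing 20 nM camptothecin, exposed to pin-transferred compounds, and grown at 37 °C for at least 48 hr. Viability was read as ATP luminescence.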
ATXN2 expr inh = reduces ATXN2 reporter expression in HEK-293 cells; 0.72% of 360,000 active; HEK-293 ATXN2-luciferase reporter, luminescence, 24 h; Potency, µM (titrated, usually from 57 µM), hits mostly inhibitors; note: nearly all actives have a fitted effect of over 55% in size
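ATXN2-luciferase reporter cells (luciferase flanked by upstream and downstream ATXN2 gene portions) were treated 24 h at 37 °C with compounds at up to 57 uM. SteadyGlo luminescence gave expression; GF-AFC fluorescence gave viability.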
ATXN viability = reduces viability in counter-screen for ATXN expression inhibitors. S2 cells (HEK-293 line with an ATXN2-luciferase reporter) viability, CellTiter-Fluor protease fluorescence, 24 h. Potency, µM (top dose mostly 56.7 µM), hits mostly cytotoxic. 0.49% of 400,000 active. AID 651635; note: nearly all actives have a fitted effect of over 40% in size
Of the large screens only hits and unclear results are named; the others gave an inactive call. Shown are actives, neighbours in structure and some others; about 17% of the full set was active somewhere. Calls come from the whole dose curve; as a rule, active = well fitted curve in the direction sought with a large enough effect; inconclusive = small, poorly fitted or top-dose-only effect, or another doubt; inactive = no such curve, though single readings can be large; an effect the other way counts as inactive or inconclusive.

O=C(NCCc1cccc(Cl)c1)c1ccc(OC2CCN(Cc3ccccn3)CC2)cc1	TDP1 cell noCPT 16µM, TDP1 cell CPT 29µM, ATXN2 expr inh inconclusive (no result: ATXN viability)
Cc1cccc(OCCCCc2c(C)n[nH]c2C)c1C	TDP1 cell noCPT inconclusive, TDP1 cell CPT 12µM
CN(C)CCCN(C(=O)c1ccc(Br)s1)c1nc2cc3c(cc2s1)OCO3	TGFb inhibitor inconclusive, TDP1 cell noCPT 15µM, TDP1 cell CPT 9.2µM, ATXN2 expr inh inconclusive, ATXN viability inconclusive
CCCCNC(=S)NNC(=O)c1cc(C2CC2)nc2ccccc12	TGFb inhibitor inconclusive, TDP1 cell noCPT 3.7µM, TDP1 cell CPT inconclusive
COc1ccc(N(C(=O)/C=C\C(=O)Nc2ccc(C)cc2)C(C(=O)NCc2ccco2)c2ccc(C)cc2)cc1 (stereo unspecified)	TDP1 cell noCPT 4.1µM, TDP1 cell CPT 6.5µM (no result: ATXN2 expr inh, ATXN viability)
CC(C(=O)N(C)Cc1cccc(F)c1)N1CCN(S(=O)(=O)c2ccc3c(c2)OCCCO3)CC1 (stereo unspecified)	TGFb inhibitor inconclusive, TDP1 cell noCPT inconclusive, TDP1 cell CPT inconclusive
Cc1ccc(Cn2c(N/N=C/c3ccncc3)nc3c2c(=O)n(C)c(=O)n3C)cc1	TDP1 cell noCPT 18µM, TDP1 cell CPT inconclusive
CC(C)(C)c1ccc(C(=O)N2CCC(C(=O)c3ccccc3)CC2)cc1	TGFb inhibitor inconclusive, TDP1 cell noCPT 21µM, TDP1 cell CPT 18µM
COc1cc(/C=N/NC(=O)c2nnn(-c3nonc3N)c2C)ccc1OCc1ccc(Cl)cc1	TDP1 cell noCPT inconclusive, TDP1 cell CPT inconclusive, ATXN viability inconclusive (no result: ATXN2 expr inh)
COC(=O)Nc1ccc(S(=O)(=O)N2CCCC(C(=O)O)C2)cc1 (stereo unspecified)	none
CCCC(C)NC(=O)COc1ccc(Sc2ccc(OCC(=O)NC(C)CCC)cc2)cc1 (stereo unspecified)	TDP1 cell noCPT 12µM, TDP1 cell CPT 8.2µM
Cc1ccc(CNC(=O)c2ccc3c(c2)S(=O)(=O)c2ccccc2C3=O)o1	TDP1 cell noCPT 16.4µM, TDP1 cell CPT inconclusive
Cc1ccc(S(=O)(=O)N2CCN(S(=O)(=O)N3CCC(C)CC3)CC2)cc1C	none
O=C(O)c1ccc(C=C(c2nc3ccccc3s2)c2nc3ccccc3s2)cc1	TGFb inhibitor inconclusive, TDP1 cell CPT inconclusive (no result: ATXN2 expr inh, ATXN viability)
CCOC(=O)C1=NN(C(C)=O)C2C(=O)N(CC)C(=O)C12 (stereo unspecified)	none (no result: ATXN2 expr inh)
O=C(COC(=O)c1ccc[n+]([O-])c1)Nc1ccccc1OC(F)F	none
CCCSCCCNC(=O)C1CCCN(C(=O)c2cnn(-c3ccccc3)c2-n2cccc2)C1 (stereo unspecified)	TGFb inhibitor 16µM, TDP1 cell noCPT inconclusive, TDP1 cell CPT inconclusive
Cc1ccc(C)c(NS(=O)(=O)c2cc(C(=O)NCCSC3CCCCC3)ccc2C)c1	TGFb inhibitor inconclusive, TDP1 cell noCPT 23.1µM, TDP1 cell CPT inconclusive, ATXN2 expr inh inconclusive, ATXN viability inconclusive
COc1cccc(-c2nn(C)c3sc(C(=O)NCc4cc(OC)ccc4OC)cc23)c1	TDP1 cell noCPT inconclusive, TDP1 cell CPT inconclusive, ATXN viability inconclusive
O=C(N/N=C/C(Cl)=C/c1ccc([N+](=O)[O-])cc1)C(=O)Nc1ccccc1C(=O)O	TDP1 cell noCPT 8.2µM, TDP1 cell CPT 5.2µM, ATXN viability inconclusive
O=C(c1ccc([N+](=O)[O-])o1)N1CCN(Cc2ccccc2)CC1	TGFb inhibitor inconclusive, TDP1 cell noCPT 25.9µM, TDP1 cell CPT 14.6µM (no result: ATXN2 expr inh)
OC(Cc1ccncc1)(c1ccccc1)c1ccccc1	TDP1 cell noCPT inconclusive, TDP1 cell CPT inconclusive
CC(OC(=O)c1ccc(O)cc1)C(=O)Nc1nc(-c2ccccc2)cs1 (stereo unspecified)	TGFb inhibitor inconclusive, TDP1 cell noCPT inconclusive, TDP1 cell CPT inconclusive
O=c1[nH]cc(C(F)(F)F)cc1NS(=O)(=O)c1ccccc1[N+](=O)[O-]	none
COc1cccc(CN2CC(C(=O)NCc3cccc(N4CCCC4)c3)CCC2=O)c1 (stereo unspecified)	TDP1 cell noCPT inconclusive, TDP1 cell CPT inconclusive
Cc1noc(C)c1COC(=O)c1ccc(S(=O)(=O)NCc2ccco2)cc1	TGFb inhibitor inconclusive, TDP1 cell noCPT inconclusive, TDP1 cell CPT 16µM
COc1cccc(NC(=O)Cn2c(=O)n(Cc3ccccc3)c(=O)c3c2c2cc(C)ccc2n3C)c1	TDP1 cell noCPT 3.7µM, TDP1 cell CPT inconclusive
O=C(Nc1ccccn1)c1cccs1	TDP1 cell noCPT 26µM, TDP1 cell CPT 18µM
CCN1CCN(c2c(/C=C3\SC(=S)N(Cc4ccco4)C3=O)c(C)c(C#N)c(=O)n2C)CC1	TDP1 cell noCPT 14.6µM, TDP1 cell CPT inconclusive
N#CC1(C#N)OC12CCS(=O)(=O)c1ccccc12 (stereo unspecified)	TDP1 cell noCPT inconclusive, TDP1 cell CPT inconclusive
CCC1CC=CC2C1C(=O)N(Cc1ccccc1)C2c1ccc(C(F)(F)F)cc1 (stereo unspecified)	TGFb inhibitor inconclusive (no result: TDP1 cell noCPT, TDP1 cell CPT, ATXN2 expr inh, ATXN viability)
Cc1ccc(S(=O)(=O)N(CC(=O)Nc2cccnc2)c2cccc([N+](=O)[O-])c2)cc1	TDP1 cell noCPT 12µM, TDP1 cell CPT inconclusive, ATXN viability inconclusive
CCOC(=O)N1CCN(S(=O)(=O)c2ccc(C(=O)Nc3sc4c(c3C(N)=O)CCN(CC)C4)cc2)CC1	TDP1 cell noCPT 21µM, TDP1 cell CPT inconclusive
O=C(NCc1cccnc1)NC1(C(F)(F)F)Oc2ccc(Cl)cc2O1 (stereo unspecified)	TGFb inhibitor inconclusive, TDP1 cell noCPT 12µM, TDP1 cell CPT 10µM, ATXN2 expr inh inconclusive, ATXN viability inconclusive
CC(C)=NNc1nc(-c2ccc([N+](=O)[O-])cc2)cs1	TGFb inhibitor inconclusive, TDP1 cell noCPT 21µM, TDP1 cell CPT inconclusive, ATXN viability inconclusive
Cc1cc(Cl)ccc1NC(=O)CCn1nc(C)c2c(C)n(-c3ccccc3)nc2c1=O	TDP1 cell CPT inconclusive
COc1ccc(CN(C)C(=O)c2ccc3ccccc3n2)cc1F	none
O=C(Nc1ccc2nc(-c3ccco3)c(-c3ccco3)nc2c1)N1CCN(c2ccccn2)CC1	TDP1 cell noCPT 11.6µM, TDP1 cell CPT 13µM
Cn1c(SCc2cccc(F)c2)nnc1-c1ccncc1	none
CNC(=O)[C@H](Cc1c[nH]c2ccccc12)NC(=O)[C@@H](CC(=O)NO)CC(C)C	TDP1 cell noCPT 31.3µM, TDP1 cell CPT 22.2µM (no result: TGFb inhibitor, HepG2 viability, ATXN2 expr inh, ATXN viability)
CC1(c2nnnn2Cc2ccccc2)CCC(=O)N1CC1CCCCC1 (stereo unspecified)	TDP1 cell noCPT inconclusive, TDP1 cell CPT inconclusive, ATXN viability inconclusive (no result: TGFb inhibitor, HepG2 viability)
S=C1NC2CCCCC2N1 (stereo unspecified)	TGFb inhibitor inconclusive
COc1ccccc1CNC(=O)c1ccc(N2Cc3cccc(OC)c3Oc3ncccc32)s1	TDP1 cell noCPT 11.6µM, TDP1 cell CPT 14.6µM (no result: ATXN2 expr inh, ATXN viability)
